PubChem BioAssay AID1159580 (chemical genetic matrix, 2015)
Where “and” joins values, the source holds several entries; their conditions need not be identical. Equal values may be shown once. Screen size: about 5,500 compounds; about 2,000 (36%) were called active. Inconclusive results (about 18%) are left out. Cut-off read from the data, not from the text of the source: active = normalized growth mostly below about 0.91 (no sharp cut-off); inconclusive = no clear call, values can overlap the other calls; inactive = mostly above about 0.92. The list shows a part of the results.

Experiment: chemical genetic growth profiling, strain panel (AID 1159580);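 note: tested at 20 µM; growth read once vehicle control cultures reached saturation at 30 °C; 1 = growth at the plate median or of vehicle wells; lower values mean less growth of the strain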
Settings: S. cerevisiae deletion strains, growth OD

Measured: normalized growth

COc1ccc2c(c1)[C@]13CCCC[C@H]1[C@H](C2)N(C)CC3
inactive: locus YAL021C, strain ccr4, stronger effect = lower value 0.94 | locus YAL026C, strain drs2, stronger effect = lower value 1 | locus YAL030W, strain snc1, stronger effect = lower value 0.971 | locus YBL061C, strain skt5, stronger effect = lower value 0.981 | locus YBR009C, strain hhf1, stronger effect = lower value 0.988 | locus YBR021W, strain FUR4, stronger effect = lower value 1.01 | locus YBR023C, strain chs3, stronger effect = lower value 0.99 | locus YBR171W, strain sec66, stronger effect = lower value 0.933 | locus YBR229C, strain ROT2, stronger effect = lower value 1.01 | locus YBR231C, strain swc5, stronger effect = lower value 0.937 | locus YBR279W, strain paf1, stronger effect = lower value 0.998 | locus YCL011C, strain gbp2, stronger effect = lower value 0.991 | locus YCL016C, strain dcc1, stronger effect = lower value 1.03 | locus YCL029C, strain bik1, stronger effect = lower value 0.988 | locus YCL061C, strain MRC1, stronger effect = lower value 0.968 | locus YCL069W, strain vba3, stronger effect = lower value 0.995 | locus YCR088W, strain abp1, stronger effect = lower value 0.952 | locus YDL005C, strain med2, stronger effect = lower value 0.97 | locus YDL035C, strain GPR1, stronger effect = lower value 1.04 | locus YDL040C, strain nat1, stronger effect = lower value 0.962 | locus YDL074C, strain BRE1, stronger effect = lower value 0.993 | locus YDL101C, strain DUN1, stronger effect = lower value 1 | locus YDL134C, strain PPH21, stronger effect = lower value 1.03 | locus YDL185W, strain tfp1, stronger effect = lower value 0.989 | locus YDL192W, strain arf1, stronger effect = lower value 0.995 | locus YDR001C, strain nth1, stronger effect = lower value 0.951 | locus YDR069C, strain doa4, stronger effect = lower value 0.943 | locus YDR101C, strain arx1, stronger effect = lower value 0.999 | locus YDR137W, strain rgp1, stronger effect = lower value 0.999 | locus YDR150W, strain NUM1, stronger effect = lower value 1.01 | locus YDR159W, strain sac3, stronger effect = lower value 0.955 | locus YDR162C, strain NBP2, stronger effect = lower value 1.01 | locus YDR195W, strain ref2 0.926 | locus YDR297W, strain sur2, stronger effect = lower value 0.98 | locus YDR318W, strain mcm21, stronger effect = lower value 0.988 | locus YDR334W, strain swr1, stronger effect = lower value 0.909 | locus YDR335W, strain msn5, stronger effect = lower value 0.949 | locus YDR388W, stronger effect = lower value 0.993 | locus YDR392W, strain spt3, stronger effect = lower value 1.03 | locus YDR502C, strain sam2, stronger effect = lower value 0.992 | locus YEL003W, strain gim4, stronger effect = lower value 0.966 | locus YEL037C, strain rad23, stronger effect = lower value 0.975 | locus YEL061C, strain CIN8 (second series), stronger effect = lower value 0.96 | locus YEL061C, strain CIN8, stronger effect = lower value 1.01 | locus YER015W, strain faa2, stronger effect = lower value 0.961 | locus YER016W, strain bim1, stronger effect = lower value 1 | locus YER110C, stronger effect = lower value 0.996 | locus YER111C, strain swi4, stronger effect = lower value 0.978 | locus YER155C, strain BEM2 (second series), stronger effect = lower value 0.886 | locus YER155C, strain BEM2, stronger effect = lower value 1 | locus YER167W, strain BCK2, stronger effect = lower value 1.01 | locus YFR010W, strain ubp6, stronger effect = lower value 0.95 | locus YGL078C, strain dbp3, stronger effect = lower value 0.993 | locus YGL086W, strain mad1, stronger effect = lower value 0.993 | locus YGL167C, strain pmr1, stronger effect = lower value 0.946 | locus YGL173C, strain kem1, stronger effect = lower value 1 | locus YGL227W, strain vid30, stronger effect = lower value 0.965 | locus YGL240W, strain doc1, stronger effect = lower value 0.948 | locus YGL248W, strain PDE1, stronger effect = lower value 0.995 | locus YGL253W, strain hxk2, stronger effect = lower value 0.998 | locus YGR078C, strain PAC10, stronger effect = lower value 0.996 | locus YGR135W, strain pre9, stronger effect = lower value 0.964 | locus YGR229C, strain SMI1, stronger effect = lower value 1.02 | locus YGR252W, strain gcn5, stronger effect = lower value 0.973 | locus YHR013C, strain ard1, stronger effect = lower value 0.991 | locus YHR027C, strain rpn1, stronger effect = lower value 0.985 | locus YHR030C, strain SLT2, stronger effect = lower value 1.01 and 1.03 | locus YHR079C, strain IRE1 (second series), stronger effect = lower value 0.984 | locus YHR079C, strain IRE1, stronger effect = lower value 1.03 | locus YHR094C, strain hxt1, stronger effect = lower value 0.987 | locus YHR129C, strain ARP1, stronger effect = lower value 1.01 | locus YHR142W, strain chs7, stronger effect = lower value 0.987 | locus YHR200W, strain rpn10, stronger effect = lower value 0.996 | locus YIL066C, strain RNR3, stronger effect = lower value 1.01 | locus YIL073C, strain SPO22, stronger effect = lower value 0.976 | locus YIL125W, strain kgd1, stronger effect = lower value 0.987 | locus YIR030C, strain dcg1, stronger effect = lower value 0.999 | locus YJL092W, strain hpr5, stronger effect = lower value 0.962 | locus YJL095W, strain BCK1 (second series), stronger effect = lower value 0.978 | locus YJL095W, strain BCK1, stronger effect = lower value 0.966 and 1.04 | locus YJL115W, strain asf1, stronger effect = lower value 0.95 | locus YJL129C, strain trk1, stronger effect = lower value 0.932 | locus YJL134W, strain LCB3, stronger effect = lower value 0.999 | locus YJL154C, strain vps35, stronger effect = lower value 0.954 | locus YJL164C, strain tpk1, stronger effect = lower value 1.02 | locus YJL166W, strain qcr8, stronger effect = lower value 0.929 | locus YJL168C, strain set2, stronger effect = lower value 0.99 | locus YJL187C, strain SWE1 (second series), stronger effect = lower value 0.994 | locus YJR043C, strain POL32, stronger effect = lower value 1.04 | locus YJR066W, strain TOR1, stronger effect = lower value 0.984 | locus YJR075W, strain HOC1, stronger effect = lower value 0.983 | locus YKL009W, strain mrt4, stronger effect = lower value 0.99 | locus YKL068W, stronger effect = lower value 0.993 | locus YKL085W, strain MDH1 (second series), stronger effect = lower value 0.984 | locus YKL085W, strain MDH1, stronger effect = lower value 0.984 | locus YKL160W, strain elf1, stronger effect = lower value 0.97 | locus YKR001C, strain vps1, stronger effect = lower value 0.997 | locus YKR026C, strain gcn3, stronger effect = lower value 0.966 | locus YKR091W, strain srl3, stronger effect = lower value 0.966 | locus YLL001W, strain dnm1, stronger effect = lower value 0.926 | locus YLL026W, stronger effect = lower value 0.986 | locus YLL041C, strain sdh2, stronger effect = lower value 0.97 | locus YLR027C, strain aat2, stronger effect = lower value 0.966 | locus YLR039C, strain RIC1, stronger effect = lower value 1.1 | locus YLR058C, strain SHM2, stronger effect = lower value 0.996 | locus YLR102C, strain apc9, stronger effect = lower value 0.976 | locus YLR113W, strain HOG1, stronger effect = lower value 1.05 | locus YLR221C, strain rsa3, stronger effect = lower value 1.01 | locus YLR258W, strain gsy2, stronger effect = lower value 0.997 | locus YLR262C, strain YPT6 (second series), stronger effect = lower value 0.954 | locus YLR262C, strain YPT6, stronger effect = lower value 1.08 | locus YLR268W, strain sec22, stronger effect = lower value 0.988 | locus YLR320W, strain mms22, stronger effect = lower value 1 | locus YLR330W, strain CHS5, stronger effect = lower value 1.01 | locus YLR342W, strain FKS1 (second series), stronger effect = lower value 0.997 | locus YLR342W, strain FKS1, stronger effect = lower value 0.946 | locus YLR357W, strain rsc2, stronger effect = lower value 0.958 | locus YLR370C, strain arc18, stronger effect = lower value 0.989 | locus YLR371W, strain rom2, stronger effect = lower value 0.993 | locus YLR384C, strain iki3, stronger effect = lower value 0.956 | locus YLR418C, strain cdc73, stronger effect = lower value 0.957 | locus YML016C, strain PPZ1, stronger effect = lower value 1.01 | locus YML032C, strain rad52, stronger effect = lower value 0.997 | locus YML120C, strain ndi1, stronger effect = lower value 0.973 | locus YML124C, strain tub3, stronger effect = lower value 0.997 | locus YMR058W, strain fet3, stronger effect = lower value 0.974 | locus YMR078C, strain ctf18, stronger effect = lower value 0.982 | locus YMR125W, strain sto1, stronger effect = lower value 0.917 | locus YMR129W, stronger effect = lower value 0.985 | locus YMR205C, strain PFK2, stronger effect = lower value 0.953 | locus YMR223W, strain ubp8, stronger effect = lower value 0.965 | locus YMR231W, strain pep5, stronger effect = lower value 0.965 | locus YMR307W, strain GAS1, stronger effect = lower value 1.09 | locus YNL067W, strain RPL9B, stronger effect = lower value 0.99 | locus YNL071W, strain lat1, stronger effect = lower value 0.982 | locus YNL153C, strain GIM3, stronger effect = lower value 0.981 | locus YNL183C, strain NPR1, stronger effect = lower value 0.997 | locus YNL209W, strain ssb2, stronger effect = lower value 0.99 | locus YNL233W, strain BNI4, stronger effect = lower value 0.982 | locus YNL248C, strain rpa49, stronger effect = lower value 0.987 | locus YNL250W, strain rad50, stronger effect = lower value 1.01 | locus YNL271C, strain bni1, stronger effect = lower value 0.994 | locus YNL298W, strain CLA4, stronger effect = lower value 0.991 | locus YNL307C, strain MCK1, stronger effect = lower value 0.979 | locus YNL322C, strain KRE1 (second series), stronger effect = lower value 0.93 | locus YNR049C, strain mso1, stronger effect = lower value 0.976 | locus YNR052C, strain pop2, stronger effect = lower value 0.992 | locus YOL012C, strain htz1 0.734 | locus YOL147C, strain pex11, stronger effect = lower value 0.989 | locus YOR001W, strain rrp6, stronger effect = lower value 0.953 | locus YOR061W, strain CKA2, stronger effect = lower value 1.02 | locus YOR069W, strain VPS5, stronger effect = lower value 1.01 | locus YOR070C, strain gyp1, stronger effect = lower value 0.987 | locus YOR080W, strain dia2, stronger effect = lower value 0.945 | locus YOR083W, strain WHI5, stronger effect = lower value 0.947 | locus YOR106W, strain vam3, stronger effect = lower value 0.939 | locus YOR136W, strain idh2, stronger effect = lower value 0.99 | locus YOR144C, strain elg1, stronger effect = lower value 0.99 | locus YOR184W, strain ser1, stronger effect = lower value 0.99 | locus YOR231W, strain MKK1, stronger effect = lower value 1.04 | locus YOR265W, strain rbl2, stronger effect = lower value 0.967 | locus YOR270C, strain vph1, stronger effect = lower value 0.966 | locus YOR290C, strain snf2, stronger effect = lower value 1.01 | locus YOR316C, strain cot1, stronger effect = lower value 0.991 | locus YPL051W, strain arl3, stronger effect = lower value 0.985 | locus YPL078C, strain atp4, stronger effect = lower value 0.933 | locus YPL106C, strain sse1, stronger effect = lower value 0.944 | locus YPL240C, strain hsp82, stronger effect = lower value 0.967 | locus YPL256C, strain CLN2, stronger effect = lower value 1.03 | locus YPR119W, strain clb2, stronger effect = lower value 0.981 | locus YPR141C, strain kar3, stronger effect = lower value 0.98 | locus YPR163C, strain tif3, stronger effect = lower value 1 | locus YPR167C, strain met16, stronger effect = lower value 0.987 | strain wtn01, stronger effect = lower value 0.986
